High-throughput results from PubChem.
Anthrax LF inh2 – anthrax lethal factor protease inhibition; P15917; multiplex microsphere protease cleavage assay, LF; inhibition, % at 10 µM; 360,000 compounds, 0.12% hits; AID 588501; further: plate controls were buffer without enzyme for full effect and enzyme alone for no effect
MazF activator – increases E. coli MazEF RNase cleavage of RNA; P0AE70; FAM/BHQ RNA-DNA oligo cleavage fluorescence, 5 h; activation, % at 20 µM; 350,000 compounds, 0.32% hits; AID 504720; in the data active means activation above about 50%
Target sequence (P0AE70 whole entry, looked up): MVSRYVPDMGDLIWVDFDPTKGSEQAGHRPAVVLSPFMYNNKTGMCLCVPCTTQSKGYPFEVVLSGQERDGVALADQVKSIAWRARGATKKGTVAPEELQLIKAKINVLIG
BoNT-A LC inh2 – inhibitors of Botulinum neurotoxin A light chain protease; multiplex microsphere protease substrate cleavage, flow cytometry; inhibition, % at 10 µM; 360,000 compounds, 0.17% hits; AID 588499; further: plate controls were buffer without enzyme for full effect and enzyme alone for no effect
VHR inh abs – inhibitors of human VHR1 phosphatase (DUSP3). AID 1654. 290,000 compounds, 0.52% hits. inhibition, % at 13.3 µM. recombinant VHR phosphatase, pNPP absorbance; in the data active means inhibition above about 50%
Target sequence (P51452 whole entry, looked up): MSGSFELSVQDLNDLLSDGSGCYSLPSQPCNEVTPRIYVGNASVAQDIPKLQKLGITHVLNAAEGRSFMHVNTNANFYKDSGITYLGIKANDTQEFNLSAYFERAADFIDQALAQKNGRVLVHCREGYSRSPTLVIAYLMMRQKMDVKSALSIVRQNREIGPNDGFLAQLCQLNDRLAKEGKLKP
Bead autofluor – counter-screen for toxin protease inhibitors: compound fluorescence. fluorescence intensity (test concentration not listed). AID 624483. compound autofluorescence counterscreen, microsphere flow cytometry; active compounds read high. 360,000 compounds, 3.1% hits; in the data active means fluorescence intensity above about 16000; inconclusive means no clear call, values can overlap the other calls
BoNT F protease – BoNT F light chain protease inhibition; Multiplex microsphere protease cleavage assay, flow cytometry; inhibition, % at 10 µM; 360,000 compounds, 0.22% hits; AID 588497; in the data active means inhibition above about 35%, passing the limit was not always enough; inconclusive means no clear call, values can overlap the other calls; further: plate controls were buffer without enzyme for full effect and enzyme alone for no effect
Numbers without * were called inactive. Only some compounds are listed: those with a hit (about 4.1% of all), similar ones and a draw of the others. Unless noted, no stated cut-off is given here; in the data, active means inhibition above about 30%; inconclusive means no clear call, values can overlap the other calls; inactive means below that.

How did Cn1c(=O)c2c(nc(NCc3ccco3)n2Cc2ccc(Cl)cc2Cl)n(C)c1=O do in these assays?
Anthrax LF inh2: -4; MazF activator: 17; BoNT-A LC inh2: -4; VHR inh abs: 14; Bead autofluor: 24075*; BoNT F protease: -7

Results for COc1ccccc1N1CCN(C(=O)c2nn(C)c3c2CS(=O)(=O)c2ccccc2-3)CC1 ?
Anthrax LF inh2: -2; MazF activator: 3; BoNT-A LC inh2: -1; VHR inh abs: 50*; Bead autofluor: 5712; BoNT F protease: -4

Results for CCOCCCN1CN(Cc2ccco2)CNC1=S ?
Anthrax LF inh2: 6; MazF activator: 5; BoNT-A LC inh2: 0; VHR inh abs: 0; Bead autofluor: 4161; BoNT F protease: -6

How did Cc1ccc(OCC(=O)N2N=C(C(F)(F)F)CC2(O)C(C)(C)C)cc1C (configuration not stated) do in these assays?
Anthrax LF inh2: -7; MazF activator: 6; BoNT-A LC inh2: 2; VHR inh abs: 15; Bead autofluor: 19845*; BoNT F protease: -1

Results for CCc1ccc(NC(=S)N2CCNC(=O)C2CC(=O)OC)cc1 (configuration not stated) ?
Anthrax LF inh2: -1; MazF activator: 0; BoNT-A LC inh2: 0; VHR inh abs: 20; Bead autofluor: 4424; BoNT F protease: -2

What do the screens show for `O=C(O)c1cnnc2ccccc12`?
Anthrax LF inh2: -5; MazF activator: 3; BoNT-A LC inh2: 0; Bead autofluor: 3580; BoNT F protease: -1

What do the screens show for `COc1ccc(NC(=O)C(=O)NCc2ccncc2)c(OC)c1`?
Anthrax LF inh2: -3; MazF activator: -7; BoNT-A LC inh2: -1; VHR inh abs: 29; Bead autofluor: 5011; BoNT F protease: -3

How did CCCCCc1cc(O)c2c(C)cc(=O)oc2c1 do in these assays?
Anthrax LF inh2: -1; MazF activator: 5; BoNT-A LC inh2: -3; VHR inh abs: -1; Bead autofluor: 23187*; BoNT F protease: -7

Results for CC1CCc2cc(F)ccc2N1C(=O)CSc1nnc(-c2cccs2)n1C (configuration not stated) ?
Anthrax LF inh2: -3; MazF activator: 4; BoNT-A LC inh2: inconclusive; VHR inh abs: 22; Bead autofluor: 23587*; BoNT F protease: -3

What do the screens show for `Cc1ccc(NC(=O)CSc2nnc(-c3ccncc3)n2C)cc1C`?
Anthrax LF inh2: -3; MazF activator: 1; BoNT-A LC inh2: inconclusive; VHR inh abs: -1; Bead autofluor: 20661*; BoNT F protease: -6

Results for CC(C)C(O)(C#CCN1CCCC1)c1ccccc1 (configuration not stated) ?
Anthrax LF inh2: -2; MazF activator: 0; BoNT-A LC inh2: -1; VHR inh abs: 20; Bead autofluor: 2783; BoNT F protease: -16

Results for Nc1cccc(Nc2nc(OC(C(F)(F)F)C(F)(F)F)nc(OC(C(F)(F)F)C(F)(F)F)n2)c1 ?
Anthrax LF inh2: -6; MazF activator: -9; BoNT-A LC inh2: -1; VHR inh abs: 40; Bead autofluor: 3099; BoNT F protease: 2

How did CC1CCc2nc3ccccc3c(C(=O)OCC(=O)NC3CCS(=O)(=O)C3)c2C1 (configuration not stated) do in these assays?
Anthrax LF inh2: -2; MazF activator: -8; BoNT-A LC inh2: 0; VHR inh abs: 16; Bead autofluor: 3873; BoNT F protease: 0

What do the screens show for `COc1ccc(Cn2nnnc2C(c2cc3cccc(C)c3[nH]c2=O)N2CCOCC2)cc1` (configuration not stated)?
Anthrax LF inh2: -3; MazF activator: 4; BoNT-A LC inh2: -1; VHR inh abs: 21; Bead autofluor: 10896; BoNT F protease: 8

How did CN(Cc1ccccc1)C(=O)c1ccc(NC(=O)Cc2ccc(NC(=O)C3CCN(C(=O)c4ccccc4)CC3)cc2)cc1 do in these assays?
Anthrax LF inh2: -8; MazF activator: -3; BoNT-A LC inh2: 0; Bead autofluor: 3426; BoNT F protease: -4

What do the screens show for `O=C(CSc1nnc(-c2ccc(C(F)(F)F)cn2)s1)c1ccc(Cl)cc1`?
Anthrax LF inh2: 2; MazF activator: -8; BoNT-A LC inh2: 0; VHR inh abs: -1; Bead autofluor: 6216; BoNT F protease: -7

What do the screens show for `CN1CCN(CCCNC(=O)CN2C(=O)COc3ccccc32)CC1`?
Anthrax LF inh2: 5; MazF activator: 1; BoNT-A LC inh2: -4; VHR inh abs: 46; Bead autofluor: 3034; BoNT F protease: -15

Results for Cc1cc(C(=O)Nc2ccc(S(=O)(=O)Nc3nccs3)cc2)c(C)o1 ?
Anthrax LF inh2: -2; MazF activator: 5; BoNT-A LC inh2: -2; VHR inh abs: -9; Bead autofluor: 24552*; BoNT F protease: -3

How did Cn1c(=O)c(NCCc2ccccc2)c2c3c(cccc31)C(=O)c1ccccc1-2 do in these assays?
Anthrax LF inh2: 47*; MazF activator: 60*; BoNT-A LC inh2: 47*; VHR inh abs: 30; Bead autofluor: 9014; BoNT F protease: 41*

What do the screens show for `Cc1nc2c(C(=O)NCc3ccco3)cnn2c(C)c1Cc1ccc(F)cc1Cl`?
Anthrax LF inh2: -15; MazF activator: 8; BoNT-A LC inh2: inconclusive; VHR inh abs: -4; Bead autofluor: 21933*; BoNT F protease: 3

Results for N/C(=N\OC(=O)c1ccccc1Br)c1cccc([N+](=O)[O-])c1 ?
Anthrax LF inh2: 10; MazF activator: 2; BoNT-A LC inh2: 2; VHR inh abs: 26; Bead autofluor: 3010; BoNT F protease: -10

What do the screens show for `CC1(C)CC(=O)C(C=NCCN2CCN(CCc3ccccc3)CC2)=C(O)C1`?
Anthrax LF inh2: 0; MazF activator: -6; BoNT-A LC inh2: -3; VHR inh abs: 25; Bead autofluor: 20820*; BoNT F protease: -3

What do the screens show for `COC(=O)N/N=C\c1ccc(-c2cc(Cl)c(Cl)cc2Cl)o1`?
Anthrax LF inh2: -2; MazF activator: 55*; BoNT-A LC inh2: 1; VHR inh abs: 2; Bead autofluor: 10447; BoNT F protease: 8

Results for Nc1c(C(=O)Nc2ccc(S(=O)(=O)N3CCCC3)cc2)sc2nc3cc4c(cc3cc12)CCC4 ?
Anthrax LF inh2: 2; MazF activator: 57*; BoNT-A LC inh2: 7; VHR inh abs: 51*; Bead autofluor: 3057; BoNT F protease: -2

What do the screens show for `COc1ccc(C(=O)Cc2cc(OC)c(OC)cc2C(=O)c2ccccc2F)cc1OC`?
Anthrax LF inh2: -2; MazF activator: -5; BoNT-A LC inh2: 1; VHR inh abs: 18; Bead autofluor: 3300; BoNT F protease: 1

What do the screens show for `CC(C)=CCSc1nnc([C@@H](N)Cc2c[nH]c3ccccc23)o1`?
Anthrax LF inh2: -5; MazF activator: -6; BoNT-A LC inh2: -1; VHR inh abs: 2; Bead autofluor: 7689; BoNT F protease: -10

Results for COc1ccc(NC(=O)c2nn(C34CC5CC(CC(C5)C3)C4)cc2[N+](=O)[O-])cc1 ?
Anthrax LF inh2: -2; MazF activator: 11; BoNT-A LC inh2: -1; VHR inh abs: 8; Bead autofluor: 2073; BoNT F protease: -12

What do the screens show for `COCC(=O)NCc1ccc2c(c1)OCO2`?
Anthrax LF inh2: 1; MazF activator: 16; BoNT-A LC inh2: 2; VHR inh abs: 20; Bead autofluor: 22350*; BoNT F protease: 4
